Drawing on PubChem BioAssay AID651719 (The Scripps Research Institute Molecular Screening Center, 2012), this text covers inhibition for 22 molecules.

In general, inhibition refers to the change of the read-out against control, counted positive when it falls.

Hit rate of the full screen: of about 360,000 compounds, about 1,600 (0.44%) were called active.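 How the source made its calls: active means inhibition above the screen-wide average plus 3 SD (cut at about 13% in these data); inactive means the rest.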 Only a selection was taken, and actives are over-represented in it overall.

The target in this assay is Galanin receptor type 3 (Homo sapiens) (UniProt O60755). In words: blockers of human galanin receptor 3 – cell-based, fluorescence readout, primary screen (AID 651719).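 Further: forskolin and galanin both at EC90 stimulate the cells; cAMP rise reported by CNG channel membrane potential dye signal; 0% = forskolin plus galanin with DMSO and 100% = forskolin alone.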 The note with it: HEK293 GalR3-CNG cAMP membrane potential fluorescence; at 3 µM; hits give high values; galR3 body fused to GalR1 C-terminus.
Sequence of Galanin receptor type 3 (Homo sapiens) (O60755 1-299 limits assumed): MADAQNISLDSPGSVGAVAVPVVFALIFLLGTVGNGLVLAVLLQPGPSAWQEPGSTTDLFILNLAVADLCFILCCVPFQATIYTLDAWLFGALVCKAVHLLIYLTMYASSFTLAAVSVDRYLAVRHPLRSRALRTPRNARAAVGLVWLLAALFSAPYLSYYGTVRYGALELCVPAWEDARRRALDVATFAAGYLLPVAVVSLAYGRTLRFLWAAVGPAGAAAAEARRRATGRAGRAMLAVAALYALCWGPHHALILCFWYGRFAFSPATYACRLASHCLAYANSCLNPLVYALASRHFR
On to `Cn1nccc1C(=O)NC1CCCc2c1cnn2-c1ccccc1F` (configuration not stated), for which the inhibition was 103% (active).
The figure for `O=C(CC1C(=O)NCCN1CC(c1ccccc1)c1ccccc1)NCC1CCOCC1` (configuration not stated) is -1.82% (inactive).
As to `Nc1nc(NCC(=O)O)nc(N2CCCCCC2)c1[N+](=O)[O-]`, the inhibition is 15.1% (active).
The result for `COC(=O)[C@]12C[C@H](CC(=O)NCc3cccc(C(F)(F)F)c3)C(=O)N(Cc3ccc4c(c3)OCO4)C1=C[C@H](COCc1ccccc1)O[C@@H]2C` reads -4.92% (inactive).
For `Fc1cccc2ncnc(OCc3ccccc3)c12`, the inhibition was -3.41% (inactive).
The figure for `COc1ccc(S(=O)(=O)Nc2ccc3c(c2)C(=O)N([C@H](C)CO)C[C@H](C)[C@@H](CN(C)C)OCCCC[C@H](C)O3)cc1` is -6.44% (inactive).
Consider `CCc1c(C)nc(SCC(=O)NC2CCCC2)[nH]c1=O`, for which the inhibition was -6.61% (inactive).
As to `O=C(CCc1ccccc1)Nc1nn[nH]n1`, the inhibition is -3.85% (inactive).
The result for `Cn1c(N)c(C(=O)COC(=O)COc2ccc(Cl)cc2)c(=O)n(C)c1=O` reads -5.52% (inactive).
As to `COc1cccc(CNC(=O)[C@H]2CCCN2C(=O)[C@H]2CCCN2C(=O)c2cc(F)cc(F)c2)c1`, the inhibition was -4.4% (inactive).
Regarding `Cc1ccc2nc(CN(C)C(=O)[C@@H](Cc3ccccc3)NC(=O)[C@H]3O[C@@H](n4ccc(=O)[nH]c4=O)[C@H](O)[C@@H]3O)[nH]c2c1`, the inhibition is -7.44% (inactive).
The figure for `CN(NC(=O)c1ccccc1F)c1nc(C(F)(F)F)nc2ccccc12` is 0.05% (inactive).
The result for `COc1ccc(-c2csc(-c3cccs3)n2)cc1OC` reads 14.8% (active); that for `Nc1ncnc2c1ncn2[C@@H]1O[C@H](C(=O)N[C@@H](CCc2ccccc2)C(=O)N2CCCN(Cc3cccs3)CC2)[C@@H](O)[C@H]1O`, -6.23% (inactive).
The result for `N#CC1=C(N)Oc2n[nH]c(CSc3ccccc3)c2C12C(=O)Nc1ccccc12` (configuration not stated) reads -2.39% (inactive).
As for `O=C(Nc1c(Cl)c(C2CC2)nn1-c1ccccc1)C(Cl)(Cl)Cl`, the inhibition is -6.45% (inactive).
The result for `CSc1ccc(Oc2cccc3c2S(=O)(=O)N([C@H](C)c2ccccc2)C[C@@H](COCc2ccccc2)O3)cc1C` reads -3.93% (inactive); that for `O=C(NCc1ccccc1)[C@@H]1CCCN1C(=O)[C@H]1CCCN1C(=O)c1cccc(Cl)c1`, -6.19% (inactive).
The result for `COC(=O)c1cc2c(c3c4ccccc4n(S(=O)(=O)c4cccc(C)c4)c13)C(=O)N(Cc1ccccc1)C2` reads -7.5% (inactive).
The result for `Nc1ncnc2c1ncn2C1OC(CO)CC1O` (configuration not stated) reads 53.3% (active); that for `CC(C)(C)n1nc(C2CC2)c(Br)c1NC(=O)c1ccccc1F`, -6.97% (inactive); that for `Cc1ccc(S(=O)(=O)N2CCN(C(=O)COC(=O)c3c(C)cc(C)cc3C)CC2)c(C)c1`, 14.7% (active).
